Source: PubChem BioAssay
Shown are actives, neighbours in structure and some others; about 2.1% of the full set was active somewhere.
HIF activator: HIF pathway transcriptional activation; AID 1910; activation, % at 7.5 µM (by protocol); U2OS HRE-luciferase reporter, luminescence; normalized: DMSO 0%, desferrioxamine 100%; hit rate 0.32% among 300,000;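 active = mean activation of at least 10% of the iron chelator positive control signal, with at least half of replicates also reaching 10%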
Wee1 stabilizer: human Wee1 degradation inhibition, primary screen; reporter increase, % at 5 µM; AID 1321; HeLa Luc-Wee1K328M stability, luciferase luminescence; 100% = proteasome inhibitor MG132 effect; P30291; hit rate 1.2% among 220,000;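 active = activation above the mean of all tested compounds plus 3 SD, set per screening run, cut at about 8.8% in these data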;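 note: cells exposed to compound for 20 h before luminescence read; 0% = DMSO alone and 100% = MG132 at 30 µM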
Target sequence (P30291 whole entry K328M): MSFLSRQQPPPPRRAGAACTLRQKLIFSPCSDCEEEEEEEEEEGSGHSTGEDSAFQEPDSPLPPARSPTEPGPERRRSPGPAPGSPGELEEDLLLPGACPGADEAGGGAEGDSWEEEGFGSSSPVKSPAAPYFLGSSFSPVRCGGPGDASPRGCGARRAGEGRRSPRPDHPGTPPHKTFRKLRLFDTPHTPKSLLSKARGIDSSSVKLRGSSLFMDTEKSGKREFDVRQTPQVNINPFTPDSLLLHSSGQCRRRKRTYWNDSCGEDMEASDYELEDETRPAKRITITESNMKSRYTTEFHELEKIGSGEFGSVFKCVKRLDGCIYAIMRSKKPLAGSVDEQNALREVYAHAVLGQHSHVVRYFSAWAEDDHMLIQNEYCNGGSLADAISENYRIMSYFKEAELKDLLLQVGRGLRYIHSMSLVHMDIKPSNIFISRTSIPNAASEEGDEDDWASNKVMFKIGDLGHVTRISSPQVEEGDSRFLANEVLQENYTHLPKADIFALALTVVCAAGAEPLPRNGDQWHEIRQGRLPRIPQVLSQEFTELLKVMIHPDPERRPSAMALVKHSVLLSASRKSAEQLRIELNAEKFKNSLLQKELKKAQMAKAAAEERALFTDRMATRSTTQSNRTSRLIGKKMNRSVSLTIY
Platelet DG rel: platelet dense granule release activity; inhibition, %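 (compounds screened at 7.5 µM in platelet-rich plasma)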; human platelet-rich plasma, SFLLRN dense granule ATP release, luminescence; hit rate 0.22% among 300,000;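 active = mean replicate score, as percent of positive control, at or above 50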
KLF5 inhibitor: kruppel-like factor 5 inhibition. hit rate 0.23% among 290,000. AID 1700. inhibition, % at 5 µM. DLD-1 KLF5 promoter-luciferase reporter, luminescence;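 active = inhibition above a per-plate limit of that plate's mean compound inhibition plus 3 SD, cut at about 60% in these data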;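 note: 0% = DMSO wells and 100% = LY294002 at 200 µM; higher means less KLF5 promoter-driven luciferase light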
aSyn UTR inh: MLPCN primary screen, SNCA 5' untranslated region; alpha-synuclein 5'UTR reporter, inhibitor activity; inhibition, % (tested at 7.5 µM); hit rate 0.82% among 300,000; in the data active = inhibition above about 60%;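 note: H4 neuroglioblastoma cells stably carrying SNCA 5'UTR luciferase fusion; 0% = DMSO wells and 100% = positive control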
Wee1 stab conf: confirmation of human Wee1 degradation inhibitors. hit rate 4% among 1,100. activation, % at 5 µM. shares compounds with Wee1 stabilizer. AID 1410. HeLa Luc-Wee1K328M degradation, luminescence; vehicle 0%, proteasome-blocked wells 100%; in the data active = activation above about 8.9%
Starred values were filed as active, the others as inactive; / = no result given.

SMILES	HIF activator	Wee1 stabilizer	Platelet DG rel	KLF5 inhibitor	aSyn UTR inh	Wee1 stab conf
Cc1nc(SCc2cccc(F)c2)c2oc3ccccc3c2n1	-1	-3	-6	-17	3	/
CC(=O)Nc1ccccc1C(=O)C(=O)Nc1ccc(C)c(F)c1	-31	18*	-9	-61	-264	8
CCOc1ccc(NC(=O)C2C3CC/C=C\CCC32)cc1 (centres undefined)	2	11*	7	-29	-87	0
Nc1c(C(=O)O)sc2nc(-c3ccccc3)cc(-c3ccccc3)c12	0	11*	2	3	-13	1
Cc1ccc(C(=O)O)cc1NC(=S)NC(=O)c1ccc(-c2ccc(Cl)cc2)o1	0	12*	-4	2	3	1
CCn1ncc(Br)c1C(=O)Nc1cccc(F)c1	-1	13*	-4	-59	17	2
CCn1c(=S)sc2c(=O)n(CC(=O)Nc3ccc(C(C)=O)cc3)c(C)nc21	0	/	2	-27	-3	/
Cc1ccccc1-c1nc(CS(=O)(=O)CC(=O)N2CCOCC2)c(C)o1	0	/	-2	0	-1	/
CC1CCN(c2c(NCc3ccc(C(=O)N(C)C4CCCCC4)cc3)c(=O)c2=O)CC1	0	2	1	-15	22	/
Cc1ccc(Nc2nc(=O)c3cccnc3s2)cc1	2	-2	1	-39	-228	/
COc1cc(/C=N/NC(=O)c2c(-c3ccccc3)noc2C)ccc1O	0	3	4	-48	-1	/
COc1ccc(CNCCC2(Cc3ccccc3)CC(C)N(C)CC2C)cc1OC (centres undefined)	1	17*	-3	-2	-25	0
O=C(NC1CCN(Cc2nnnn2CCc2ccccc2)CC1)c1ccccc1F	0	12*	0	41	9	-1
CC(C)Oc1ccc(/C(O)=C2/C(=O)C(=O)N(CCN3CCNCC3)C2c2cccc([N+](=O)[O-])c2)cc1 (centres undefined)	1	/	-12	-28	12	/
CCOC(=O)c1c(-c2ccccc2)csc1NC(=O)CSc1nnc(C)s1	0	12*	-1	-13	2	-1
Cc1cc2ncn(C(=O)c3ccc(F)cc3)c2cc1C	1	/	2	-12	10	/
COc1ccc(/C=N/NC(=O)c2ccc3ccccc3c2)cc1OS(=O)(=O)c1ccc(NC(C)=O)cc1	1	14*	2	11	-22	13*
CCCOc1ccc(C(C)=O)cc1CN1CCOCC1	-1	12*	14	1	-9	-1
COc1ccccc1NC(=O)CNC(=O)c1ccc(F)cc1	0	11*	10	-21	14	1
COCCCNC(=O)c1ccc2c(=O)n(Cc3ccc(Cl)cc3)c(=S)[nH]c2c1	-3	/	4	-27	11	/
O=C(CNC(=O)c1cccs1)N=Nc1c(O)[nH]c2ccc([N+](=O)[O-])cc12	-1	/	-11	-4	13	/
Cc1cc(OC(=O)c2cc(C(F)(F)F)cc(C(F)(F)F)c2)c([N+](=O)[O-])c(=O)[nH]1	0	/	3	-28	-6	/
Cc1ccc(NC(=S)N2CCCC(O)C2)cc1 (centres undefined)	1	14*	-2	-18	-63	2
O=C(/C=C/c1ccccc1)Nc1ccc(Cl)cn1	4	11*	-2	-67	-95	9.0*
Cc1c(Br)c(O)c(Br)c(O)c1/C=N/n1c(-c2ccccc2)n[nH]c1=S	2	/	-2	10	62*	/
SMILES	HIF activator	Wee1 stabilizer	Platelet DG rel	KLF5 inhibitor	aSyn UTR inh	Wee1 stab conf
CC(C)N(C)Cc1nnnn1CC(=O)N(C)Cc1cccc(Cl)c1	-4	/	-9	-18	9	/
CC1(C)CC(=O)C2=C(C1)OC(N)=C(C#N)C2c1cc2c(cc1[N+](=O)[O-])OCO2 (centres undefined)	-33	11*	-2	-8	-26	2
COc1ccc(OC)c(Nc2cc(C)nc3ccccc23)c1	2	7	3	-10	16	/
CC(C1CC1)N(Cc1ccccc1)C(=O)NC(=O)c1ccc(F)cc1 (centres undefined)	-1	34*	-6	-4	21	0
C=CCn1c(SCC(=O)Nc2ccccc2CC)nnc1-c1ccncc1	0	13*	-2	2	-5	3
COc1ccc2c(c1)CC/C(=C\Nc1ccc3c(c1)OCO3)C2=O	1	-1	1	-6	-197	/
COc1ccc(-c2c(C#N)c(N)nc3c2CCC3)cc1	1	-2	-9	-20	25	/
O=S(=O)(C/C(=C/CO)S(=O)(=O)c1ccccc1)c1ccccc1	-2	13*	2	27	-71	8.8*
COc1ccc(-c2nnc(SCC(=O)N/N=C/c3ccccc3C(=O)O)n2-c2ccc(Cl)cc2)cc1	1	12*	-5	-25	4	1
C(=N\Nc1nc2ccccc2[nH]1)/c1ccc2c(c1)OCO2	5	12*	5	-85	-222	3
COc1ccc(-c2noc(CSc3nc(-c4ccccc4)cc(=O)[nH]3)n2)cc1OC	0	14*	28	-26	15	0
N/C(=N\c1nc2ccccc2o1)NC(=O)c1ccc(Cl)cc1	0	0	-7	25	-87	/
COc1ccc(CCN2CC(C(=O)NCCc3ccccn3)CCC2=O)cc1 (centres undefined)	0	/	-1	-15	8	/
O=C(NCCCNC(=O)c1cnccn1)c1ccc(Br)cc1	1	/	1	-2	5	/
CCCn1ncc(CN2CCN(Cc3ccc(C)o3)C(CCO)C2)c1C (centres undefined)	0	11*	0	-8	10	2
COc1ccc(NS(=O)(=O)c2cc(NC(=O)c3ccccc3F)ccc2N2CCCC2)cc1	1	14*	-1	4	-26	-2
Cn1cc(CC(=O)N2CCN(c3ccc(Cl)cc3)CC2)c2ccccc21	42*	4	11	-9	36	/
O=C(O)c1ccc(CSc2nnc(COc3ccccc3)o2)cc1	0	14*	1	-13	-17	4
COCC(C)NC(=O)c1cc2cccc([N+](=O)[O-])c2[nH]1 (centres undefined)	0	1	0	-14	-8	/
CCOc1ccccc1NC(=O)Nc1cccc(C(C)=O)c1	1	15*	7	-29	-35	2
O=C(COc1ccc(CO)cc1Cl)Nc1ccc(F)cc1	-4	16*	4	-161	50	-5
CN(C)c1nc(-c2ccccn2)nnc1-c1ccccc1	105*	2	-5	22	79*	/
CCN1/C(=C/C=C/C=C/C=C/c2sc3ccccc3[n+]2CC)Sc2ccccc21	0	/	1	-11	-39	/
Cc1ccccc1C(=O)NC1CCN(Cc2nnnn2Cc2ccccc2)CC1	1	-2	3	6	3	/
CCOc1ccccc1N1CC(C(=O)N(C)Cc2cccnc2)CC1=O (centres undefined)	0	/	35	9	-5	/
